Reference: the supplement of paper PMC10849652
The full data set covers some 8,800 targets. This sample favours those with a hit. About 0.5% of all pairs of compound and target were hits. A number with no mark means an inactive call.

Key:
Experiment in all cases: log2 fold change, soluble protein after heating vs DMSO (PISA); higher = thermal stabilisation; K562 lysate, 10 uM; active = over 0.2 and 3.5 SD of the protein, either way, in both replicates (recomputed)
[1] = compound: C=CC(=O)N1CCC[C@@H](n2nc(-c3ccc(Oc4ccccc4)cc3)c3c(N)ncnc32)C1 [ibrutinib]
Method in brief: (§1)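 To prepare the extract, K562 pellets were dounce-homogenised in PBS pH 7.4 with 1 mM MgCl2, giving crude material at 1 mg/mL protein. This was treated with 10 μM compound for 30 min, then heated in aliquots for 3 min over 48°C-58°C before pooling and addition of NP-40 to 0.5% at 4°C. Centrifugation at 21,000xg for 90 min left soluble protein in the supernatant, which TMTpro 16plex LC-MS/MS quantified with equalised channel sums. Results are log-two fold changes in thermal stability compared with solvent controls, from duplicates.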

[2] = compound: CC(=O)c1cnc2ccc(-c3cc(Cl)c(O)c(Cl)c3)nc2c1N[C@H]1CC[C@H](CN(C)C)CC1
Method in brief: as §1

[3] = compound: CC(C)(C)Cn1c(N)nc2ccc(-c3[nH]c(C(C)(C)C)nc3-c3ccc(F)cc3)nc21 [ralimetinib]
Method in brief: as §1

[4] = compound: CC(C)(O)CC(=O)NCCn1ccc2ncnc(Nc3ccc(Oc4cccc(C(F)(F)F)c4)c(Cl)c3)c21
Method in brief: as §1

[5] = compound: CC(C)C1=C2N=C(C=C(N2N=C1)NCC3=CC=CC=C3)NCCCCCCN
Method in brief: as §1

[6] = compound: CC1=C(C(CC(=O)N1)C2=CC=C(C=C2)C(F)(F)F)C(=O)NC3=C(C=C4C(=C3)C=NN4)F
Method in brief: as §1

[7] = compound: CC1=C(C2=C(C=C1)C(=O)C3=CC=CC=C3N2CCCN)C
Method in brief: as §1

[8] = compound: CC1=C(C=C(C=C1)NC(=O)C2=CC(=CC=C2)C(C)(C)C#N)NC3=CC4=C(C=C3)N=CN(C4=O)C
Method in brief: as §1

[9] = compound: CC1=C(C=C(C=C1)NC(=O)C2=CC(=CC=C2)N(C)C)NC(=O)C3=CC=C(C=C3)O
Method in brief: as §1

[10] = compound: CC1=CC=C(C=C1)SC2=C3C=C(SC3=CN=C2)C(=O)N
Method in brief: as §1

[11] = compound: CCCS(=O)(=O)Nc1ccc(F)c(C(=O)c2c[nH]c3ncc(-c4ccc(Cl)cc4)cc23)c1F [vemurafenib]
Method in brief: as §1

[12] = compound: CCCS(=O)(=O)Nc1ccc(F)c(C(=O)c2c[nH]c3ncc(Cl)cc23)c1F
Method in brief: as §1

[13] = compound: CCN(CCCOc1ccc2c(Nc3cc(CC(=O)Nc4cccc(F)c4)[nH]n3)ncnc2c1)CCOP(=O)(O)O [barasertib]
Method in brief: as §1

[14] = compound: CC[C@@H]1C(=O)N(C)c2cnc(Nc3ccc(C(=O)NC4CCN(C)CC4)cc3OC)nc2N1C1CCCC1
Method in brief: as §1

[15] = compound: CC[C@@H]1C(=O)N(C)c2cnc(Nc3ccc(C(=O)N[C@H]4CC[C@H](N5CCN(CC6CC6)CC5)CC4)cc3OC)nc2N1C(C)C [volasertib]
Method in brief: as §1

[16] = compound: CCn1c(C(=O)N(C2CC2)C2CC2)cc2c3c(ncn3C)c(Nc3cc(C)n(C)n3)nc21
Method in brief: as §1

[17] = compound: CCn1cc(-c2ccnc3[nH]c(-c4cccc(CN(C)C)c4)cc23)c(-c2ccc(NC(=O)N(C)C)cc2)n1
Method in brief: as §1

[18] = compound: CN1CCC(CNc2ccc3ncc(-c4cccc(OC(F)(F)F)c4)n3n2)CC1
Method in brief: as §1

[19] = compound: CN1CCN(CCOc2cc(OC3CCOCC3)c3c(Nc4c(Cl)ccc5c4OCO5)ncnc3c2)CC1 [saracatinib]
Method in brief: as §1

[20] = compound: CN1CCN(c2nc(C3=C(c4c[nH]c5ccccc45)C(=O)NC3=O)c3ccccc3n2)CC1 [sotrastaurin]
Method in brief: as §1

Chain of UniProt Q8N1F8 (Q8N1F8 whole entry, looked up): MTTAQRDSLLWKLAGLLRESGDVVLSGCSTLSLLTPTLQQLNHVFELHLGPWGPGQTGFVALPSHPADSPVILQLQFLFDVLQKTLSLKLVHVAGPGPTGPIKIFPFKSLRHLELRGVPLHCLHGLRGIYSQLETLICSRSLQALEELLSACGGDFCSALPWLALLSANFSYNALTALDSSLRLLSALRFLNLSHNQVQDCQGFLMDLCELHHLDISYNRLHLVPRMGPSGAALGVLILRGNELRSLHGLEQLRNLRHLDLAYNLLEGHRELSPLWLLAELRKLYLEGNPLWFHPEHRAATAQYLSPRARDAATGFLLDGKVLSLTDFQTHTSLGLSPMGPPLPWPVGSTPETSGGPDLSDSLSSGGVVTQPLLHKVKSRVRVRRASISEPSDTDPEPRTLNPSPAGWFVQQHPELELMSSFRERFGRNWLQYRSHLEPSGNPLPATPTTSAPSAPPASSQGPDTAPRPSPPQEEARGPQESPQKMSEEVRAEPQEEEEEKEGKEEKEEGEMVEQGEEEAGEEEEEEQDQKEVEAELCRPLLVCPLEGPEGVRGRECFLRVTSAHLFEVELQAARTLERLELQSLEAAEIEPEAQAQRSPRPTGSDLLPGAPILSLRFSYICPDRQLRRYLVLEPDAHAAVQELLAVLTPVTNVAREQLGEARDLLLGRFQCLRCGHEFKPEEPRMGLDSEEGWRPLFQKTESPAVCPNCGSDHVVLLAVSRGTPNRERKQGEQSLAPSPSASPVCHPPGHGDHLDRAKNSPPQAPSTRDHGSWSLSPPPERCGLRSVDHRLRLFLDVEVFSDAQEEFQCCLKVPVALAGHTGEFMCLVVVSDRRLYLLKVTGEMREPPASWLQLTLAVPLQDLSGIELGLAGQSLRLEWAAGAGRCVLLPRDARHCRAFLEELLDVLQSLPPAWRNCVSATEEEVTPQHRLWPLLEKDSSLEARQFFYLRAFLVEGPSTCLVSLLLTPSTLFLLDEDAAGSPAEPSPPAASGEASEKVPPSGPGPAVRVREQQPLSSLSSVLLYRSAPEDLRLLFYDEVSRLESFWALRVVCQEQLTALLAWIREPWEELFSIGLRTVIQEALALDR
Chain of UniProt Q8NEM2 (Q8NEM2 whole entry, looked up): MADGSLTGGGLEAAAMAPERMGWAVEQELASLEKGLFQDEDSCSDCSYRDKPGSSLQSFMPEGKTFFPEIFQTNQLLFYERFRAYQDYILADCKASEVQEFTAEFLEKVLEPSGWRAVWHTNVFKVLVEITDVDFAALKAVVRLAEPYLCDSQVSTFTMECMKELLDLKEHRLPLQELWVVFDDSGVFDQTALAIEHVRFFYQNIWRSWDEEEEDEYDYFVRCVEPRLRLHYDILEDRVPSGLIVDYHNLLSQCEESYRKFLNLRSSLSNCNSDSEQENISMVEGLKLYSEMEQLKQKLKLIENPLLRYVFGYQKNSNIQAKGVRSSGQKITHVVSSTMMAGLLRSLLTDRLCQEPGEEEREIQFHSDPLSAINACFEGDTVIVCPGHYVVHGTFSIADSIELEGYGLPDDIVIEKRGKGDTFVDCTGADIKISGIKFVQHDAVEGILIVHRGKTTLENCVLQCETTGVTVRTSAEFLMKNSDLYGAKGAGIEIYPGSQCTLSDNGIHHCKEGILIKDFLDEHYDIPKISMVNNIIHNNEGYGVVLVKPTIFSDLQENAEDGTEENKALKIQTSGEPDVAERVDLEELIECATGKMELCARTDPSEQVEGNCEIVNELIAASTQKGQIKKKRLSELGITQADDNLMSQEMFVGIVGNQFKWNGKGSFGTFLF
Chain of UniProt Q13573 (Q13573 whole entry, looked up): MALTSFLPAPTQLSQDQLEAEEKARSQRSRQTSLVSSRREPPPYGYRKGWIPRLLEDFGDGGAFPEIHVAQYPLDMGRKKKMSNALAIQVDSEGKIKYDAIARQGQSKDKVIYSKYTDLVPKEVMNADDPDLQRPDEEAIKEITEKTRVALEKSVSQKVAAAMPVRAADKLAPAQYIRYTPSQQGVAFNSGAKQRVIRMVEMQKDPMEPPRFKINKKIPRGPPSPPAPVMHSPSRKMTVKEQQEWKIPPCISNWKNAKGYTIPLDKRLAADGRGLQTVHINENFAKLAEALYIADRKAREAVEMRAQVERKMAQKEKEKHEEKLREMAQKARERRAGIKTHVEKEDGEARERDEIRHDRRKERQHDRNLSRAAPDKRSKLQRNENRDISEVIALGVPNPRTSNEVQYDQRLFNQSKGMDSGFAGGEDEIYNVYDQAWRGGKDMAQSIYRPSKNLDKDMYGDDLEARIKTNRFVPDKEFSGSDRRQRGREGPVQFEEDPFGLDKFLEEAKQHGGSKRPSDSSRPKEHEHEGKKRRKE
Chain of UniProt Q8NHG7 (Q8NHG7 whole entry, looked up): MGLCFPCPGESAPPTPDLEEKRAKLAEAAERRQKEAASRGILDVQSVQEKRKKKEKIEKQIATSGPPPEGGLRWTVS
Chain of UniProt Q9UNE7 (Q9UNE7 whole entry, looked up): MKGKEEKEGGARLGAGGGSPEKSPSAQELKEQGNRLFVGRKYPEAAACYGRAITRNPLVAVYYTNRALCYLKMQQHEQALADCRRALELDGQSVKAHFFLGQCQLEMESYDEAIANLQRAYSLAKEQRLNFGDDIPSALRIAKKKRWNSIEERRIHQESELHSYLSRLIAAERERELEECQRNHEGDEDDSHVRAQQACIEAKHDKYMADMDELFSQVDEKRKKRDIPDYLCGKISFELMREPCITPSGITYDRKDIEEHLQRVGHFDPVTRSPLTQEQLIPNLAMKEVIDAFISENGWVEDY
Chain of UniProt P52630 (P52630 whole entry, looked up): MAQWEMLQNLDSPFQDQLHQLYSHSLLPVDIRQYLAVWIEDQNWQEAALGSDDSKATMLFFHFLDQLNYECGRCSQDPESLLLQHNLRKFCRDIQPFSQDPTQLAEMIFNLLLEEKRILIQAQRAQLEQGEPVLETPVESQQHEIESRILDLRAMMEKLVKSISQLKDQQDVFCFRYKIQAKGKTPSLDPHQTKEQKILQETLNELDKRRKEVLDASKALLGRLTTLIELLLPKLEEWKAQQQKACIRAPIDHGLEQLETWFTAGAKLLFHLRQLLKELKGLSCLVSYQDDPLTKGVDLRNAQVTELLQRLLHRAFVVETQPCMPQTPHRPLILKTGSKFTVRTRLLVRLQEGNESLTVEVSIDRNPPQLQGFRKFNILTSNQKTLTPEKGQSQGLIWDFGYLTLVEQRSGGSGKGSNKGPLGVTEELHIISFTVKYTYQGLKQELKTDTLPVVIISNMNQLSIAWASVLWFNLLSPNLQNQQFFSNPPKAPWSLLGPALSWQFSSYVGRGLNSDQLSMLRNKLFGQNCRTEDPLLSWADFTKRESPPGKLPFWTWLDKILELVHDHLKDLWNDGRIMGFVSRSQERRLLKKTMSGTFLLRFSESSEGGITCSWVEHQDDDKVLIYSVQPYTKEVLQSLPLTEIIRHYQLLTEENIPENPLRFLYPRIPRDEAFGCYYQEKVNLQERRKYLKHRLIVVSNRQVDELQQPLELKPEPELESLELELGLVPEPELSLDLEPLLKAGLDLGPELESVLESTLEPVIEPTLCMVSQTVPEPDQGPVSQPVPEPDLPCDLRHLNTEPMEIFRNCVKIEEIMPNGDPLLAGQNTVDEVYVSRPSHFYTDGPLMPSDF
Chain of UniProt Q6NXT6 (Q6NXT6 whole entry, looked up): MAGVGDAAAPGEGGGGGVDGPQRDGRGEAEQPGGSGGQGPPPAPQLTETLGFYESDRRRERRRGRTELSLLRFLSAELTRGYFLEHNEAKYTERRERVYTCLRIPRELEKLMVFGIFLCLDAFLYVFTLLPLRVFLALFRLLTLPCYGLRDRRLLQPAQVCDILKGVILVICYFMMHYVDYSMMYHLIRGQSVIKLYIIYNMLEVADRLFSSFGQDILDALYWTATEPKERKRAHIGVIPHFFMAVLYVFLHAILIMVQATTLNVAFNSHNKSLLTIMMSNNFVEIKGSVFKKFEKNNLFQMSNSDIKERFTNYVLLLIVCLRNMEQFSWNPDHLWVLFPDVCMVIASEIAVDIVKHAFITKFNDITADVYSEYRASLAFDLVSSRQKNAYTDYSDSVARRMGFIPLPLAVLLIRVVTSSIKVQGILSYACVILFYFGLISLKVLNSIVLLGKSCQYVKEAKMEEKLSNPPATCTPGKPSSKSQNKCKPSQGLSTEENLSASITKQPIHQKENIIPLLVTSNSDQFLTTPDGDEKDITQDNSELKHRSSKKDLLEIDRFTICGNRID
Chain of UniProt Q9Y6J9 (Q9Y6J9 whole entry, looked up): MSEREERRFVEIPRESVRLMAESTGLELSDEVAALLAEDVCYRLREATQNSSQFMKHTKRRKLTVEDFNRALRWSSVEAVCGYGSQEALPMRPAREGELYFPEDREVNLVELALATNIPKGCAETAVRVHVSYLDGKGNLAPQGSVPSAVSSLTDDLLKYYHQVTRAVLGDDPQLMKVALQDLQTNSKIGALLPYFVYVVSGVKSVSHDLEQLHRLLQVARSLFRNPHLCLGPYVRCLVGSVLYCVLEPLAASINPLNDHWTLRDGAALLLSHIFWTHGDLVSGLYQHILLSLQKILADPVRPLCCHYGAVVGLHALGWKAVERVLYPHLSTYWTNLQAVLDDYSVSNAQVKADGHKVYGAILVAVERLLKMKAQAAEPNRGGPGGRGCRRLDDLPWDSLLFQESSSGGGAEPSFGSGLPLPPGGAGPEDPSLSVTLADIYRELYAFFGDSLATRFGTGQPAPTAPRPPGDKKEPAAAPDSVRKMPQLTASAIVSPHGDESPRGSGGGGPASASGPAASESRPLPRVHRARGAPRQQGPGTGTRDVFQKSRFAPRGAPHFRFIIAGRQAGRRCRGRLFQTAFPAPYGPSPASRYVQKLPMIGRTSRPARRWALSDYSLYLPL
Chain of UniProt P35270 (P35270 whole entry, looked up): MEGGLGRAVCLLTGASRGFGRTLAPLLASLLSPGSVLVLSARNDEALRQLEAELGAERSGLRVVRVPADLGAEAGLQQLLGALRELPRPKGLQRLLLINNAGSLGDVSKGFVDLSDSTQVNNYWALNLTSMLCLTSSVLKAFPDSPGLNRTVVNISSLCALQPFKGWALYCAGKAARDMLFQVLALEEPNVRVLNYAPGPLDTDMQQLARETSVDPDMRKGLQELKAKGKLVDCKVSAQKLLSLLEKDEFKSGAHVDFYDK

| Target | log2 fold change [1] | log2 fold change [2] | log2 fold change [3] | log2 fold change [4] | log2 fold change [5] | log2 fold change [6] | log2 fold change [7] | log2 fold change [8] | log2 fold change [9] | log2 fold change [10] | log2 fold change [11] | log2 fold change [12] | log2 fold change [13] | log2 fold change [14] | log2 fold change [15] | log2 fold change [16] | log2 fold change [17] | log2 fold change [18] | log2 fold change [19] | log2 fold change [20] |
| --- | --- | --- | --- | --- | --- | --- | --- | --- | --- | --- | --- | --- | --- | --- | --- | --- | --- | --- | --- | --- |
| TAF6L (UniProt Q9Y6J9) | 0.072 | 0.046 | 0.042 | -0.078 | 0.01 | -0.041 | -0.006 | -0.027 | 0.027 | -0.009 | -0.029 | 0.035 | -0.05 | -0.245 (active) | -0.007 | -0.015 | 0.018 | 0.022 | 0.029 | 0.05 |
| SNAP23 (UniProt O00161) | 0.021 | -0.003 | -0.01 | 0.01 | -0.04 | -0.015 | 0.045 | 0.015 | -0.013 | 0.011 | 0.013 | -0.025 | 0.041 | -0.009 | 0.034 | 0.033 | 0.025 | 0.014 | -0.011 | -0.001 |
| STUB1 (UniProt Q9UNE7) | 0.015 | 0.011 | 0.005 | 0 | -0.018 | 0.023 | 0.032 | -0.012 | -0.001 | -0.019 | 0.01 | 0.02 | -0.007 | -0.072 | -0.051 | 0.018 | -0.015 | -0.03 | 0.006 | 0.004 |
| SMC6 (UniProt Q96SB8) | 0.021 | -0.006 | 0.005 | -0.012 | 0.023 | 0.065 | 0.006 | 0.006 | 0.001 | -0.01 | 0.044 | 0.01 | 0.014 | 0.047 | -0.031 | 0.012 | -0.036 | 0.024 | 0.046 | 0.027 |
| SNW1 (UniProt Q13573) | 0.01 | 0.001 | -0.005 | -0.007 | 0.014 | 0.007 | -0.045 | 0.016 | -0.004 | 0.015 | 0.019 | 0.01 | -0.019 | 0.07 | -0.021 | 0 | 0.191 | -0.037 | 0.016 | -0.037 |
| SPR (UniProt P35270) | 0.027 | 0.293 | 0.024 | 0 | -0.048 | -0.051 | -0.038 | -0.046 | -0.028 | 0.023 | 0.01 | 0.026 | -0.013 | -0.014 | -0.003 | -0.024 | 0.158 | -0.028 | 0.093 | -0.047 |
| SKA2 (UniProt Q8WVK7) | 0.037 | 0.004 | 0.016 | -0.003 | 0.014 | -0.004 | 0.032 | -0.099 | -0.011 | -0.03 | 0 | 0.014 | 0.078 | 0 | -0.043 | 0.02 | -0.032 | -0.015 | 0.028 | -0.097 |
| SMN1 (UniProt Q16637) | -0.085 | -0.028 | 0.01 | -0.01 | 0.002 | 0.001 | -0.018 | 0.018 | 0.137 | -0.045 | 0.031 | 0.075 | -0.056 | -0.026 | 0 | -0.037 | -0.073 | -0.031 | 0.053 | -0.039 |
| STK11IP (UniProt Q8N1F8) | -0.016 | -0.024 | 0.044 | -0.055 | 0 | 0.046 | 0.024 | -0.009 | 0 | 0.015 | -0.016 | 0.018 | -0.04 | 0.075 | -0.067 | 0.002 | 0.015 | -0.072 | 0.012 | 0.016 |
| TAPT1 (UniProt Q6NXT6) | 0.071 | 0.012 | -0.029 | -0.07 | 0.004 | -0.019 | -0.014 | 0.09 | -0.004 | -0.027 | 0.031 | 0.043 | -0.039 | 0.024 | 0.028 | -0.026 | -0.229 (active) | 0.106 | -0.014 | -0.002 |
| STAT2 (UniProt P52630) | 0.007 | 0.007 | 0.04 | -0.026 | -0.003 | 0.009 | -0.002 | -0.059 | 0.003 | 0.004 | 0.04 | 0.026 | -0.021 | -0.03 | -0.047 | 0.033 | -0.011 | -0.164 | -0.009 | 0.029 |
| SMG1 (UniProt Q96Q15) | 0.041 | 0.017 | 0.044 | -0.019 | -0.003 | 0.005 | 0.027 | 0.023 | 0.017 | 0.007 | 0.059 | 0.031 | 0.08 | 0.017 | -0.027 | -0.026 | 0.003 | -0.072 | 0.039 | 0.032 |
| SHCBP1 (UniProt Q8NEM2) | -0.04 | 0.023 | 0.026 | 0.031 | 0.012 | 0.009 | 0.002 | -0.008 | 0.056 | -0.041 | -0.016 | 0.003 | 0.041 | -0.041 | -0.044 | 0.027 | -0.091 | 0.022 | 0.027 | 0.019 |
| SPIRE1 (UniProt Q08AE8) | 0.082 | -0.031 | -0.028 | 0.011 | -0.014 | -0.069 | 0.002 | 0.014 | 0.016 | -0.05 | 0.009 | 0.05 | 0.023 | 0.051 | -0.016 | 0.003 | -0.298 | 0.077 | 0.017 | 0.089 |
| SVIP (UniProt Q8NHG7) | 0.088 | -0.031 | 0.01 | -0.062 | -0.017 | -0.029 | -0.014 | 0.075 | 0.017 | -0.019 | -0.014 | 0.014 | 0.051 | 0.079 | 0.095 | -0.11 | 0.033 | 0.005 | 0 | -0.086 |
